This is one part of the list. A call without a number means that no potency is given here. Calls of active or inactive are those of the source. Calls come from the whole dose curve; as a rule, active = well fitted inhibition curve with a large enough effect; inconclusive = small, poorly fitted or top-dose-only effect, or another doubt; inactive = no such curve, though single readings can be large or run the other way.
target: Vitamin D3 receptor (Homo sapiens) (UniProt P11473); test: qHTS for Inhibitors of the vitamin D receptor (VDR): Hit Validation using a Beta-Lactamase Assay (AID 602202); conditions: VDR beta-lactamase reporter cells, FRET ratio, cells co-treated with VDR agonist LG190178; series mostly up to 46.1 µM
Source text: The vitamin D receptor (VDR) is a ligand-activated transcription factor and is partially responsible for the regulation of the endocrine system. This includes the transcriptional regulation of genes involved in the production of the parathyroid hormone (PTH) and the regulation of the blood calcium level. High levels of PHT can cause hypercalcemia in the case of primary and tertiary hyperparathyroidism. The VDR-mediated gene regulation, activated by its ligand 1,25-dihydroxyvitamin D3 (1,25-(OH)2D3), is governed by the recruitment of coactivators. Our hypothesis is that small molecules, with the ability to inhibit the interaction between VDR and certain coactivators, are able to selectively modulate VDR-mediated transcription. Our long term objective is the application these VDR-coactivator inhibitors to study the role of VDR-coactivator binding for specific VDR regulated genes. Ultimately, these molecules can be developed into new treatments for hypercalcemic hyperparathyroidism. No small molecule or non-peptide inhibitors are known for the VDR-coactivator interaction.
In a collaboration between the University of Wisconsin, Milwaukee and the NIH Chemical Genomics Center (NCGC) a HTS-compatible enzymatic assay was developed. The assay uses fluorescence polarization as its read-out to measure the inhibition between VDR and coregulator peptide SRC2-3 exerted by small molecules. This assay was used to screen the NIH Molecular Libraries Small Molecule Repository (MLSMR). The cell-based VDR transcription assay was carried out with commercially available stably transfected HEK293 cells. The cell line expresses a fusion protein of VDR-GAL4 DNA binding domain, which is activated by agonist LG190178 and induces transcription of a beta-lactamase reporter gene under control of an UAS response element. Successful activation is detected by a decrease in time-resolved fluorescence resonance energy transfer (TR-FRET) caused by enzymatic cleavage of fluorescent betalactam substrate added after 24h incubation. The cleaved substrate concentration was quantified by measuring the fluorescence emission at 447 nm.
NIH Chemical Genomics Center [NCGC]
NIH Molecular Libraries Probe Centers Network [MLPCN]
Assay Submitter (PI): Alexander Arnold, University of Wilwaukee
Plate: 384 black clear bottom, tissue culture treated
Step 1: Plate 20,000 cell per well (32 uL)
Step 2: 4 hours incubatio
Step 3: Add screening compounds
Step 5: 18 hour incubation
Step 6: Add FRET reagent (6 uL)
Step 7: 2 hour incubation
Potency is the fitted concentration of half-maximal effect.

Chain of Vitamin D3 receptor (Homo sapiens) (P11473 whole entry, looked up): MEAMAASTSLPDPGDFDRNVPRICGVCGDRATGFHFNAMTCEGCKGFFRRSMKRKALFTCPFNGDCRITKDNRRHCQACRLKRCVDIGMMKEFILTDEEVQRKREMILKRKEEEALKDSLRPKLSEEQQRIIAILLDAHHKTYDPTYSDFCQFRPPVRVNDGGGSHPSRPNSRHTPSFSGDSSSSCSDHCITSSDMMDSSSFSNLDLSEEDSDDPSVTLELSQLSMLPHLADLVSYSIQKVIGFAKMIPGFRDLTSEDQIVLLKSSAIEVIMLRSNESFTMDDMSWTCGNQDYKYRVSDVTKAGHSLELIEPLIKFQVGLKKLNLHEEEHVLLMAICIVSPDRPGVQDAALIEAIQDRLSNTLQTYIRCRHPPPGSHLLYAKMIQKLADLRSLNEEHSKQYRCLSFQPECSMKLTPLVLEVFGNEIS

Compound	Potency
O=[N+]([O-])/C=C/c1ccc2c(ccn2Cc2ccccc2)c1	18.4 µM (active)
CCOC(=O)c1sc(NC(=O)CSc2nc(C)cc(C(F)(F)F)n2)c(C#N)c1C	inactive
Cc1cccc(CS(=O)(=O)c2ncc(Cl)c(C(=O)Nc3ccc(F)cc3)n2)c1	5.17 µM (active)
O=C(/C=C/c1ccc(Cl)c([N+](=O)[O-])c1)c1cccnc1	inactive
O=C(/C=C/c1ccccc1)c1ccccc1O	inactive
CCCCS(=O)(=O)c1oc(-c2cccs2)nc1S(=O)(=O)c1ccccc1	5.8 µM (active)
COc1ccc(CS(=O)/C(Cl)=C(/Cl)C(=O)Nc2ccc(OC)nc2)cc1 (stereo not drawn)	0.731 µM (active)
O=c1cc(CO)oc(C(Nc2cccc(C(F)(F)F)c2)c2ccccn2)c1O (stereo not drawn)	inactive
Cc1cc(C)nc(S/C=C/C(=O)c2ccccc2)n1	3.26 µM (active)
CC(=O)N(C1=C(Cl)C(=O)c2ccccc2C1=O)c1ccc(C(=O)O)cc1	20.6 µM (active)
CCOC(=O)N1CCN(C(c2cccnc2)c2ccc3cccnc3c2O)CC1 (stereo not drawn)	inactive
CCOc1ccc(N(Cc2ccccc2)C(=O)c2nc(S(C)(=O)=O)ncc2Cl)cc1	20.6 µM (active)
O=C(Nc1nc(-c2ccncc2)cs1)C1COc2ccccc2O1 (stereo not drawn)	inactive
C=CCOc1ccc(/C=C2/C(=O)ON=C2C)cc1OCC	inactive
CN(C)N=Nc1ccc2nc[nH]c2c1	inactive
Cc1ccc(O)c(NC(=O)CCS(=O)(=O)c2nc(-c3ccc4c(c3)OCO4)cc(C(F)(F)F)n2)c1	23.1 µM (active)
Cc1ccc(-c2nc3ccccn3c2Nc2c(C)cccc2C)o1	inactive
O=c1[nH]c(/C=C\c2cccc(C(F)(F)F)c2)nc(O)c1[N+](=O)[O-]	inactive
COC(=O)/C=C\C(=O)Nc1cccc([N+](=O)[O-])c1	14.6 µM (active)
C[C@@H](NC(=O)OC(C)(C)C)c1nnc(S(=O)(=O)Cc2ccccc2)o1	23.1 µM (active)
CCOC(=O)c1sc(=S)n2c1[nH]c(=O)c1ccc(C(=O)OC)cc12	inactive
CSc1nnc(NC(=O)c2nc(S(=O)(=O)Cc3ccc(C)cc3)ncc2Cl)s1	5.8 µM (active)
c1ccc2c(C[n+]3csc4ccccc43)cccc2c1	inactive
CC(=O)N1CC[n+]2c(-c3ccc([N+](=O)[O-])cc3)csc21	inactive
O=C(/C=C/c1ccc(Cl)cc1Cl)c1cccnc1	inactive
Cc1cccc(Oc2c([N+](=O)[O-])c(=O)n(C)c3ccccc23)c1	inactive
CC1CCN(C(=S)c2ccc(-c3ccc(Cl)cc3Cl)o2)CC1	inactive
COc1ccc(OCc2nnc3n2N=C(c2ccccc2)C(CC(=O)O)S3)cc1 (stereo not drawn)	inactive

Reference: PubChem BioAssay (NCATS)
